Source: PubChem BioAssay (National Center for Advancing Translational Sciences (NCATS))
Hits are enriched below; roughly 19% of the tested compounds scored in any of these assays.
KB-V1 cytotox: KB-V1 MDR subline cytotoxicity; Potency, µM (titrated, usually from 46.1 µM), most hits filed as cytotoxic; 400,000 compounds, 3.4% hits; AID 1347076; KB-V1 MDR cells viability, CellTiter-Glo, 72 h; note: nearly all actives have a fitted effect of over 60% in size
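KB-V1 MDR subline cells in DMEM (phenol-red free, 10% FBS) exposed to compounds in qHTS concentration series for 72 h at 37 degrees C. Viability read by CellTiter-Glo luminescence; concentration-effect curves fitted after normalization and correction.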
KB-3-1 tox: KB-3-1 parental cell cytotoxicity. KB-3-1 viability, CellTiter-Glo ATP luminescence, 72 h. Potency, µM (doses to about 46.1 µM), hits mostly cytotoxic. 400,000 compounds, 1.4% hits. AID 1347075; note: nearly all actives have a fitted effect of over 60% in size
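KB-3-1 cells, DMEM (no phenol red) + 10% FBS; compound by pin transfer, 72 h, 37 °C. Readout: CellTiter-Glo luminescence after 10 min. Data normalized, curve-fitted.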
DT40 TDP1 CPT: growth inhibition of DT40 Tdp1-/-;hTDP1 cells with camptothecin (screen for TDP1 inhibitors) | chicken DT40 Tdp1-/-;hTDP1 cells + 20 nM CPT, ATP luminescence, 48 h | Potency, µM (doses to about 46.2 µM), for the others: at the highest dose activity change, negative = growth inhibition, most hits filed as inhibitors | 420,000 compounds, 12% hits | AID 686979; note: nearly all actives have a fitted effect of over 55% in size
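Chicken DT40 Tdp1-/- cells stably complemented with human TDP1 were seeded at 400 cells/well in medium containing 20 nM camptothecin, exposed to pin-transferred compounds, and grown at 37 °C for at least 48 hr. Viability was read as ATP luminescence.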
TDP1 cell noCPT: qHTS for Inhibitors of human tyrosyl-DNA phosphodiesterase 1 (TDP1): qHTS in cells in absence of CPT | DT40 Tdp1-/- hTDP1 cells, no CPT, ATP luminescence, 48 h | Potency, µM (titrated, usually from 46.2 µM), without a hit: at the top dose activity change, negative = growth inhibition, hits mostly inhibitors | 420,000 compounds, 15% hits | AID 686978, 2013; note: nearly all actives have a fitted effect of over 55% in size
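Cells were dispensed at 400 per well, compounds added by pin tool, plates incubated ≥48 hr at 37 °C, then CellTiter-Glo added for 30 min at room temperature before luminescence reading. Line: DT40 Tdp1-/- complemented with hTDP1; camptothecin omitted.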
HT1080-NT tox: kills 2HG-producing HT-1080-NT fibrosarcoma cells; HT-1080-NT fibrosarcoma viability, CellTiter-Glo ATP luminescence, 48 h; Potency, µM (series often up to 46.1 µM), inactives show at the top dose activity, negative = less viability, hits mostly cytotoxic; 360,000 compounds, 1.6% hits; AID 686970;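 note: NT is the 2HG producing partner of a matched IDH1 knockdown line; 0% = DMSO-treated cells and -100% = media-only wells without cells; nearly all actives have a fitted effect of over 55% in size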
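Toxicity toward the 2HG-producing NT line was scored as %Activity, normalised to DMSO and no-cell wells, from CellTiter-Glo luminescence after 48 hours' treatment.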
HT1080 IDH1KD tx: kills HT-1080 cells with IDH1 knockdown; HT-1080 IDH1 knockdown viability, ATP luminescence, 48 h; 360,000 compounds, 2% hits; Potency, µM (titrated, usually from 46.1 µM), for inactives: at the highest dose activity, negative = toxicity, most hits filed as cytotoxic; AID 686971;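 note: 0% = DMSO wells and -100% = cell-free medium wells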
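Viability of IDH1-knockdown HT-1080 fibrosarcoma cells was assessed by CellTiter-Glo after 48 h at 37 °C with titrated compound; concentration-effect curves were classified by fit quality and response size.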
* hit, by the source's call; i = inactive; u = inconclusive; x = no result given. Calls come from the whole dose curve; as a rule, active = well fitted curve in the direction sought with a large enough effect; inconclusive = small, poorly fitted or top-dose-only effect, or another doubt; inactive = no such curve, though single readings can be large; an effect the other way counts as inactive or inconclusive. Unless noted, % is set by controls: 0 for no effect and ±100 for the full control effect; potency is the fitted concentration of half-maximal effect.

SMILES	KB-V1 cytotox	KB-3-1 tox	DT40 TDP1 CPT	TDP1 cell noCPT	HT1080-NT tox	HT1080 IDH1KD tx
CC(C)(C)c1ccc(Oc2ccc(NC(=O)CCC(=O)OCC(=O)c3ccccc3)cc2)cc1	i	i	15µM*	13µM*	x	x
CCC(C)[C@H](NC(=O)OC(C)(C)C)C(=O)NCC1CCC(C(=O)N[C@@H](Cc2ccccc2)C(=O)O)CC1 (stereo partly drawn)	i	u	10%	20%	5%	4%
CC(NC(=O)CCc1nnc(-c2ccc(-c3ccccc3)cc2)o1)c1nccs1 (stereo not drawn)	i	i	26µM*	21µM*	0%	-1%
Cc1cccc(N2CCN(C(=S)NCCc3ccccc3)CC2)c1C	u	i	-1%	u	11%	14%
N#CCCN(Cc1ccccc1)C(=S)NC(=O)c1ccccc1	u	i	9.2µM*	9.2µM*	1.3µM*	1.1µM*
CC1CCCN(C(=O)COC(=O)Cc2c(F)cccc2Cl)C1 (stereo not drawn)	i	i	-7%	-17%	13%	1%
O=C(OCC(=O)N1CCCCCC1)c1ccc(Cl)c(S(=O)(=O)N2CCCC2)c1	i	i	23µM*	u	0%	-16%
CC(C)OCCCN1CC(=O)N2C(c3cccc([N+](=O)[O-])c3)c3[nH]c4ccccc4c3C[C@H]2C1=O (stereo partly drawn)	i	u	u	-19%	-20%	-22%
O=C(Nc1ccccn1)c1ccccc1	i	i	4%	-4%	6%	4%
CC1CN(S(=O)(=O)c2ccc(Cl)c(C(F)(F)F)c2)CC(C)O1 (stereo not drawn)	i	i	u	u	8%	2%
NC(=O)C1CCN(c2ncc(-c3cccc(N4CCOCC4)c3)s2)CC1	i	i	x	x	x	x
CCN1CCN(CC(=O)c2c[nH]c3ccc(C)cc23)CC1	i	i	-22%	u	-5%	2%
Cc1ccc(NC(=S)N2CCN(c3ccccc3F)CC2)c(C)c1	i	i	u	u	-2%	-2%
CC(C)(C)S(=O)N1Cc2cc(C(=O)NCc3ccc4c(c3)OCO4)nc(-c3cccc(-c4ccncc4)c3)c2[C@H]1CCO (stereo partly drawn)	i	i	u	u	u	u
COCCn1c(=NC(=O)CSC(C)=O)sc2cc(OC)ccc21	i	i	u	u	10%	-3%
CCN(C(=O)COC(=O)c1c(C)c(-c2ccccc2)nc2ccccc12)C1CCS(=O)(=O)C1 (stereo not drawn)	i	i	u	u	u	u
COc1cc2c(cc1OC)C(C)N(C(=O)[C@@H](NC(=O)c1ccccc1)C(C)C)CC2 (stereo partly drawn)	i	i	u	29µM*	-11%	-4%
CN1CCN(CC(=O)c2ccccc2F)CC1	i	i	-4%	-8%	29%	u
COc1cc(C2c3cc4c(cc3C(OC3OC5COC(c6cccs6)OC5C(O)C3O)C3COC(=O)C23)OCO4)cc(OC)c1O (stereo not drawn)	i	4.1µM*	0.023µM*	0.026µM*	u	u
Cc1cccc(NC(=S)N/N=C(\c2ccccc2)C(C)C)c1	i	i	u	5.8µM*	18%	20%
O=C(CCSc1nc(-c2ccco2)cc(C(F)(F)F)n1)NCc1cccs1	i	i	16µM*	u	-18%	-1%
CC(=O)Nc1c(-c2ccc(Cl)cc2)c(=O)c2ccccc2n1C	i	i	10%	-3%	-2%	6%
CCc1ccc(CN2CCC(n3nccc3NC(=O)c3ccccc3C)CC2)cc1	i	u	21µM*	u	2%	-23%
CCOc1ccc(Cc2nccc3cc(OCC)c(OCC)cc23)cc1OCC	x	x	5.8µM*	5.8µM*	x	x
Cc1ccc2cc(CCNS(=O)(=O)c3ccc(Cl)cc3)c(=O)[nH]c2c1C	i	i	21µM*	23µM*	-17%	-14%
CCC(C)c1ccc(OCc2ccc(C(=O)O)o2)cc1 (stereo not drawn)	i	i	1%	8%	0%	-3%
O=c1[nH]c2ccccc2nc1/C=C/c1ccc(F)cc1	i	i	u	u	-10%	-12%
